SENP7 block – blocks the human protease SENP7 | Q9BQF6 | inhibition, % at 5 µM | recombinant SENP7, Z-RLRGG-aminoluciferin luminescence, 40 min | 1.5% of 330,000 active;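 active = inhibition above about 50% at the single test dose, limit read from the data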;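 also: plate controls were DMSO with enzyme for no effect and no enzyme buffer wells for full effect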
SENP6 inh – SENP6 protease inhibition; Q9GZR1; inhibition, % at 10 µM; Recombinant SENP6 catalytic domain, aminoluciferin luminescence; 1.8% of 330,000 active;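 active = inhibition above about 50% at the single tested dose, limit read from the data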;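 also: plate controls were DMSO wells with enzyme for no effect and DMSO wells lacking enzyme for full effect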
AHR activator – human AHR activation. 2.5% of 320,000 active. P35869. AHR-responsive luciferase reporter cells, luminescence. activation, % at 5 µM; in the data active = activation above about 47%;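 also: 0% = vehicle wells and 100% = reference agonist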
Target sequence (P35869 whole entry, looked up): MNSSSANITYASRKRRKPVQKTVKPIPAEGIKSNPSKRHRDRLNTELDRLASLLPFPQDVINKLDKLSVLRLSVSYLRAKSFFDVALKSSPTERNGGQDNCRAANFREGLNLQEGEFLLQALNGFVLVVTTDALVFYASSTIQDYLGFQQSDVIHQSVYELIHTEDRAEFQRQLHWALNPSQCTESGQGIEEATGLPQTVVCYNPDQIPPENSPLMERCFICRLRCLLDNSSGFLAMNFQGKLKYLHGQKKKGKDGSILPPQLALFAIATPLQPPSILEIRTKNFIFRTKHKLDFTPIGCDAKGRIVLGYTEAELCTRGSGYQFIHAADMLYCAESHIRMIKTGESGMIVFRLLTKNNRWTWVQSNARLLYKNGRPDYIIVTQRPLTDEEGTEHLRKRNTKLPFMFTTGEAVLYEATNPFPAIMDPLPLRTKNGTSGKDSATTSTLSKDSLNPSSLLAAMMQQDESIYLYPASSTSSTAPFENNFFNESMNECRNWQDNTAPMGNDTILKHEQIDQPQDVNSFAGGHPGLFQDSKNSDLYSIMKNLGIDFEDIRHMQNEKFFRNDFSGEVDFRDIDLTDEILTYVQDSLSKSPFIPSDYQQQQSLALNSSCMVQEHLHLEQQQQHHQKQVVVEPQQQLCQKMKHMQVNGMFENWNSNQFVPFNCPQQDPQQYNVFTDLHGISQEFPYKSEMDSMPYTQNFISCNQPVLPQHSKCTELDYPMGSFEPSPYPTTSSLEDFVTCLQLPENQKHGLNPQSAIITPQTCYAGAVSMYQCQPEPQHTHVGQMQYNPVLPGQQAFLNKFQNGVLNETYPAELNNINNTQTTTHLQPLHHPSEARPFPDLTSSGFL
EBI2 block – antagonists of human EBI2 receptor; EBI2 beta-arrestin recruitment, luminescence, 7a,25-OHC stimulated; inhibition, % at 5 µM; AID 651636; 0.81% of 360,000 active; P32249; in the data active = inhibition above about 38%;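 also: enzyme fragment complementation signal reports receptor beta-arrestin coupling in cells; 0% = agonist plus DMSO wells and 100% = wells without agonist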
SENP8 block-1 – SENP8 protease inhibition; purified SENP8, Z-RLRGG-aminoluciferin cleavage, luminescence; inhibition, % at 10 µM; 1.2% of 330,000 active; AID 2540; in the data active = inhibition above about 50%
SENP8 block-2 – SENP8 (human) protease inhibition | recombinant SENP8, Nedd8 substrate fluorescence | inhibition, % at 20 µM | AID 602440 | 0.64% of 360,000 active; in the data active = inhibition mostly above about 40%, no sharp cut-off; inactive = mostly below about 27%
AHR act confirm – confirmation of human aryl hydrocarbon receptor activators; shares compounds with AHR activator; human cells, AHR-responsive luciferase reporter, luminescence; activation, % at 9 µM; 87% of 2,300 active; in the data active = activation above about 49%;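 also: HepG2 hepatoma cells carrying a DRE-driven firefly luciferase reporter; 0% = vehicle wells and 100% = reference agonist wells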
PXR counter – PXR activation, counter-screen for AHR activators. activation, % at 11.6 µM. 88% of 2,300 active. shares compounds with AHR activator. cell-based PXR reporter, luciferase luminescence; in the data active = activation above about 11%;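 also: human hepatoma DPX-2 cells expressing full-length human PXR; 0% = DMSO and 100% = reference agonist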
SENP8 conf – confirmation of human SENP8 protease inhibitors | shares compounds with SENP7 block | Recombinant SENP8, Z-RLRGG-aminoluciferin luminescence, 60 min | inhibition, % at 12.5 µM | 40% of 6,200 active | AID 488912;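 active = mean inhibition across replicates above about 50%, limit read from the data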
SENP6 conf – confirmation of human SENP6 protease inhibitors; shares compounds with SENP7 block; recombinant SENP6, Z-RLRGG-aminoluciferin luminescence; inhibition, % at 12.5 µM; 58% of 6,200 active; AID 488915
SENP7 conf – human SENP7 inhibition, confirmed. shares compounds with SENP7 block. inhibition, % at 12.5 µM. recombinant SENP7, Z-RLRGG-aminoluciferin luminescence, 40 min. 69% of 6,200 active
Casp3 select – selectivity test for SENP inhibitors: human caspase-3 inhibition | inhibition, % at 12.5 µM | 60% of 6,200 active | purified caspase-3, Z-DEVD-aminoluciferin luminescence, 60 min | shares compounds with SENP7 block;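 active = mean inhibition above about 50%, limit read from the data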;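 also: plate controls were enzyme with DMSO for no effect and wells without caspase-3 for full effect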
SENP luc ctr – counter-screen for SENP inhibitors: luminescence interference; shares compounds with SENP7 block; Pre-incubated SENP8/Z-RLRGG-aminoluciferin, luciferase luminescence interference; inhibition, % at 12.5 µM; 39% of 6,200 active; AID 488919;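 active = mean inhibition above about 50% when retested at one dose, limit read from the data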;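 also: plate controls were DMSO wells with completed reaction for no effect and substrate without enzyme for full effect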
* marks the source's active call; other numbers are inactive results; i = inactive; · = no result given. Shown are actives, neighbours in structure and some others; about 5% of the full set was active somewhere.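 The calls were made as follows, unless noted: active = mean inhibition above about 50% in the one-dose retest (limit read from the data); inactive = the rest.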

SMILES	SENP7 block	SENP6 inh	AHR activator	EBI2 block	SENP8 block-1	SENP8 block-2	AHR act confirm	PXR counter	SENP8 conf	SENP6 conf	SENP7 conf	Casp3 select	SENP luc ctr
CC(=O)N(C)c1ccc(NC(=S)Nc2ccccc2)cc1	5	-7	1	-6	-2	13	·	·	·	·	·	·	·
O=C(O)COn1c(-c2ccccc2)nc2ccc([N+](=O)[O-])cc21	88*	82*	141*	1	70*	4	53*	·	1	0	33	53*	56*
c1ccc2nc3c(nc2c1)[nH]c1ccccc13	75*	29	158*	0	60*	-214	158*	14*	22	71*	92*	76*	15
Cc1nn(-c2ccc(Cl)cc2Cl)c(=O)c2ccccc12	-4	-10	0	-2	2	12	·	·	·	·	·	·	·
CCOc1ccc(Nc2nc(-c3cccnc3)cs2)cc1	70*	20	115*	16	18	-1	181*	14*	-9	11	11	6	-3
Oc1ccccc1-c1cc(-c2ccccc2)n[nH]1	94*	95*	98*	8	93*	18	88*	13*	95*	96*	101*	74*	89*
Cc1csc(-c2coc3cc(O)cc(C)c3c2=O)n1	4	95*	95*	-1	91*	6	126*	21*	43	92*	98*	90*	27
COc1cccc(C(=O)Nc2cc(NC(=O)c3cccs3)ccc2C)c1OC	-8	17	15	-1	9	9	·	·	·	·	·	·	·
CSc1cccc(NC(=O)C2CCCN(S(C)(=O)=O)C2)c1 (stereo unspecified)	·	·	·	-12	·	17	·	·	·	·	·	·	·
O=C1C(c2cc(=O)c3ccccc3[nH]2)=C(O)c2ccccc21	100*	98*	167*	-4	97*	23	191*	25*	94*	99*	103*	96*	95*
CC(C)C(=O)Nc1cccc(-c2cn3ccccc3n2)c1	-1	-2	8	-3	-3	-21	·	·	·	·	·	·	·
CC(=O)Nc1ccc(S(=O)(=O)NC2CC3CCC2C3)cc1 (stereo unspecified)	-4	13	1	-10	-1	15	·	·	·	·	·	·	·
O=[N+]([O-])c1cc(CN(CCO)CCO)ccc1O	5	5	1	2	3	18	·	·	·	·	·	·	·
O=C(NCCCN1CCOCC1)c1cccnc1SCc1ccccc1Cl	-11	-15	1	-1	-7	19	·	·	·	·	·	·	·
COc1cccc(/C=C2\SC(=S)N(CCCC(=O)N3CCCCC3CCO)C2=O)c1 (stereo unspecified)	-3	16	-5	19	3	12	·	·	·	·	·	·	·
Nc1ccc(-c2nc3c(ccc4ccccc43)[nH]2)cc1	31	59*	83*	4	31	i	60*	10	24	21	37	18	-3
COc1cc(OC)cc(-c2nc3ccccc3s2)c1	91*	4	90*	19	81*	-63	107*	11*	92*	93*	100*	82*	77*
C#Cc1ccc2c(c1)COc1c3ccccc3nn1-2	72*	96*	88*	12	93*	-2	62*	25*	76*	96*	101*	92*	52*
Nc1nc2ccccc2n1/N=C/c1ccc(Br)cc1	-1	76*	88*	-7	67*	13	102*	19*	60*	63*	90*	49	10
COc1cccc(/C=N/Nc2ccc(S(=O)(=O)O)cc2)c1O	-10	17	-4	4	4	-95	·	·	·	·	·	·	·
Cc1occc1C(=O)Nc1ccc2c(c1)OCO2	80*	84*	125*	-14	54*	22	51*	47*	64*	63*	89*	90*	74*
Cc1ccccc1-c1cc(-c2ccccc2O)n[nH]1	83*	84*	112*	14	71*	16	95*	10	86*	85*	94*	42	62*
O=C(CN1C(=O)NC(Cc2ccccc2)C1=O)Nc1ccccc1OC(F)F (stereo unspecified)	5	-26	1	-15	2	7	·	·	·	·	·	·	·
COc1ccc(CCN2CC(C(=O)NCCN3CCOC3=O)CCC2=O)cc1 (stereo unspecified)	4	13	-4	3	-1	2	·	·	·	·	·	·	·
O=C(Nc1ccc(F)cc1)c1nsc(Cl)c1Cl	83*	94*	83*	7	84*	32	222*	40*	62*	87*	97*	90*	57*
SMILES	SENP7 block	SENP6 inh	AHR activator	EBI2 block	SENP8 block-1	SENP8 block-2	AHR act confirm	PXR counter	SENP8 conf	SENP6 conf	SENP7 conf	Casp3 select	SENP luc ctr
Cc1cc(C)cc(C(=O)Nc2ccncc2)c1	-9	-10	17	-6	-21	16	·	·	·	·	·	·	·
Cc1ccc(/C=N/Nc2nc3ccccc3[nH]2)s1	7	56*	109*	6	56*	-100	143*	30*	68*	61*	84*	44	71*
O=C(NCc1ccco1)c1ccccc1-c1nc(-c2ccc(F)cc2)no1	0	3	2	10	0	7	·	·	·	·	·	·	·
CC1Cc2ccccc2N1Cc1cc(=O)c(OCC(=O)NCCc2ccccc2)co1 (stereo unspecified)	-1	-11	-2	2	-8	9	·	·	·	·	·	·	·
CN(CC(=O)Nc1cccc(F)c1)C(=O)c1ccc2c(c1)OCCO2	3	19	0	-8	16	11	·	·	·	·	·	·	·
Clc1cccc(-c2nc(-c3ccccn3)no2)c1	98*	96*	104*	-9	92*	15	41	-2	97*	98*	102*	97*	97*
CC(C)(C)c1ccc(/C=N/Nc2nncn2N)cc1	-3	-18	·	-4	6	18	·	·	·	·	·	·	·
O=C(NNC(=S)Nc1ccccc1Cl)C1CC1	5	-13	5	-6	-3	17	·	·	·	·	·	·	·
